Measured values: PubChem BioAssay
A number with no mark means an inactive call. Entries that show only a call come without a potency. For part of these data: Potency and affinity values are given separately. The source made the active and inactive calls. Unless noted, no rule for the calls is given here.

Experiments:
[1] = antimalarial activity against Dd2 strain (AID 2302;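 active = growth inhibition above 50% at the single 2 µM test dose, taken to imply half-maximal potency below 2 µM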); settings: P. falciparum Dd2 in RBCs, LDH growth readout, 72 h; at 2 µM; stronger effect = higher value
[2] = human hepatoma cell viability loss – ATP luminescence, cytotoxicity control for P. falciparum antimalarial project, primary screen (AID 2303;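 active = inhibition above 50%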); settings: HepG2 viability, 24-48 h, at 10 µM, stronger effect = higher value
[3] = target: L-lactate dehydrogenase (Plasmodium falciparum (isolate CDC / Honduras)) (UniProt Q27743); experiment: PfLDH activity inhibition – cell lysate, 3D7 strain, counter-screen for P. falciparum growth inhibition project (AID 2304); settings: P. falciparum 3D7 crude extract, LDH APAD/NBT absorbance; at 2 µM; stronger effect = higher value
[4] = inhibition of 3D7 malaria parasite growth – strain 3D7 (AID 2306); settings: P. falciparum 3D7 erythrocytic growth, LDH absorbance, 72 h; at 2 µM; stronger effect = higher value
[5] = target: Calcium-dependent protein kinase 1 (Plasmodium falciparum (isolate 3D7)) (UniProt P62344); experiment: PfCDPK1 kinase inhibitors, biochemical, TCAMS library (AID 1159585; cut-off not given, nearly all actives have IC50 up to about 0.98 µM;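 also: inhibitors leave more ATP so luminescence rises with inhibition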); settings: recombinant PfCDPK1, Kinase-Glo ATP depletion luminescence
[6] = target: Plasmodium falciparum protein kinase 6 (PK6, PF3D7_1337100) (UniProt Q8IDW1); experiment: PfPK6 kinase inhibitors, biochemical, TCAMS library (AID 1159586); settings: recombinant PfPK6, Kinase-Glo ATP depletion luminescence
[7] = target: Protein kinase 7 (PK7), Plasmodium falciparum 3D7 (PF3D7_0213400) (UniProt Q7YTF7); experiment: inhibition of Plasmodium PK7 catalytic activity – biochemical, TCAMS antimalarial set, Kinase-Glo luminescence (AID 1159587); settings: recombinant PfPK7, Kinase-Glo ATP depletion luminescence
[8] = target: Calcium-dependent protein kinase 4 (Plasmodium falciparum (isolate 3D7)) (UniProt Q8IBS5); experiment: PfCDPK4 kinase inhibitors, biochemical, TCAMS library (AID 1159588; cut-off not given, nearly all actives have IC50 up to about 0.91 µM); settings: recombinant PfCDPK4, Kinase-Glo ATP depletion luminescence
Sequence of Calcium-dependent protein kinase 4 (Plasmodium falciparum (isolate 3D7)) (Q8IBS5 whole entry, looked up): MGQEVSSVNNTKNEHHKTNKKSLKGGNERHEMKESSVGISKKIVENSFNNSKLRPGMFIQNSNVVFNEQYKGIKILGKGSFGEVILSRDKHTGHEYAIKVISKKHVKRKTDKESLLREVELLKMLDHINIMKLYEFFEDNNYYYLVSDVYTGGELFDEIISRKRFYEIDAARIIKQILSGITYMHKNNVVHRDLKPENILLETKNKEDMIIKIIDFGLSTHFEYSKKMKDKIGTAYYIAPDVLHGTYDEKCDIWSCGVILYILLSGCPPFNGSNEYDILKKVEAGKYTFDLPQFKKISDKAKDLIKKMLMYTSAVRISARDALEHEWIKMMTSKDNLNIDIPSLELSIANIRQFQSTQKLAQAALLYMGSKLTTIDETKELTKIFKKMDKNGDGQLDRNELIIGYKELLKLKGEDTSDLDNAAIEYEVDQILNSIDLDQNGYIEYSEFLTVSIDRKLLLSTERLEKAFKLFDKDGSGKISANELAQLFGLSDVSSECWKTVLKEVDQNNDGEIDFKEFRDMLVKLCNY

Sequence of L-lactate dehydrogenase (Plasmodium falciparum (isolate CDC / Honduras)) (Q27743 whole entry, looked up): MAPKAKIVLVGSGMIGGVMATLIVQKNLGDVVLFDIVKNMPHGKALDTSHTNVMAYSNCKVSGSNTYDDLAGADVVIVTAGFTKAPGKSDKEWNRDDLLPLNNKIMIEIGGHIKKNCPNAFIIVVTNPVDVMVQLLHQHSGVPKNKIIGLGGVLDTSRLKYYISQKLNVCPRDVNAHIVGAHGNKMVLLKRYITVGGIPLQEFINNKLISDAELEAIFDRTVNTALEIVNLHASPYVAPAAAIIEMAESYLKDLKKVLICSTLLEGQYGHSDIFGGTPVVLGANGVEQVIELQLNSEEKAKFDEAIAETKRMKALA
Sequence of Calcium-dependent protein kinase 1 (Plasmodium falciparum (isolate 3D7)) (P62344 whole entry, looked up): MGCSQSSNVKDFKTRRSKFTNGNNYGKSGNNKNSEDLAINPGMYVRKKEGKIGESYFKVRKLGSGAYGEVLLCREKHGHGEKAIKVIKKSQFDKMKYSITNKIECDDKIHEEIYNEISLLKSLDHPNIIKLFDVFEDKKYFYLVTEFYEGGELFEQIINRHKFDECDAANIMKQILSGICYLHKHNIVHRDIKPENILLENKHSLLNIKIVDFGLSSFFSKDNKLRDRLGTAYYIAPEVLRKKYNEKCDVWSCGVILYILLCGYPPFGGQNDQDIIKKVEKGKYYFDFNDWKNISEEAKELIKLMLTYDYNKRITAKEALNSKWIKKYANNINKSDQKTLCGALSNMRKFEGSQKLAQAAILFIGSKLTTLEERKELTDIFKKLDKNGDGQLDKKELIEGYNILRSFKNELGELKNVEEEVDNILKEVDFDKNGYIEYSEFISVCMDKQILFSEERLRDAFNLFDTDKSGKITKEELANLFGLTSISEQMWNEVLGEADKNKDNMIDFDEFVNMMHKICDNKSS
Sequence of Plasmodium falciparum protein kinase 6 (PK6, PF3D7_1337100) (Q8IDW1 1-305): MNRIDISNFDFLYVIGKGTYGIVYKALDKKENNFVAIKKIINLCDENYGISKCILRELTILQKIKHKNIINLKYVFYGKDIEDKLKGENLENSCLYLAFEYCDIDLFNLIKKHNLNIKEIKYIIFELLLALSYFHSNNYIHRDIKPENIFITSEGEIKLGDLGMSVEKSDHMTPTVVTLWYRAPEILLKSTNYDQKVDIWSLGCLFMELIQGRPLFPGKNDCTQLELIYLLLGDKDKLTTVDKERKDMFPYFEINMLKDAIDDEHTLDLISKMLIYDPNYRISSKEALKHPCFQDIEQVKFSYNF
Sequence of Protein kinase 7 (PK7), Plasmodium falciparum 3D7 (PF3D7_0213400) (Q7YTF7 1-343): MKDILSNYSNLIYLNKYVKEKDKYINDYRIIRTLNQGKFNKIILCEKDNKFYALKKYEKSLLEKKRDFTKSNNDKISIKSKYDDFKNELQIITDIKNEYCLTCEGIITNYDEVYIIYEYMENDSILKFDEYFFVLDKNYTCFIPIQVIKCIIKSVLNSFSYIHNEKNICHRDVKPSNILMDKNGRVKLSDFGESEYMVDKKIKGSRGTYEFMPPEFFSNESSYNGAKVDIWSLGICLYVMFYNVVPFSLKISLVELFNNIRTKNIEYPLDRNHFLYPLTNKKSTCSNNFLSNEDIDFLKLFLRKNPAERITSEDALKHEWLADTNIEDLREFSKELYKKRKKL

SMILES | growth inhibition [1] | inhibition [2] [%] | inhibition [3] [%] | growth inhibition [4] | outcome [5] | outcome [6] | outcome [7] | outcome [8]
COc1ccc2nccc([C@@H](O)CN3CCC(NC(=O)/C(=C/c4ccccc4)c4ccc(-c5ccccc5)cc4)CC3)c2c1 | 38% | 4 | 0 | 94% (active) | inactive | inactive | inactive | inactive
O=C(Nc1ccc(C(F)(F)F)cc1)c1cccc(S(=O)(=O)NCC2CCCN(CC3CCCCC3)C2)c1 (centres undefined) | 4% | 27 | 0 | 97% (active) | inactive | inactive | inactive | inactive
O=C(NCCCCN1CCC(c2ccc3ccccc3c2)CC1)c1ccc(NC(=O)c2ccc(Cl)cc2)cc1 | 93% (active) | 24 | -4 | 102% (active) | inactive | inactive | inactive | inactive
